# Assay outcomes as filed in PubChem BioAssay.
# In the library only some 2.8% were active in any assay of this set; here they are far more common.
# PI5P4K alpha inh: PI5P4K alpha (human) kinase inhibition | P48426 | max response, % | 330,000 compounds, 1.2% hits | AID 652105 | PI5P4Kalpha enzyme, ADP-Glo luminescence, 60 min; hits give low values; active = max response of -50% or lower; inconclusive = between -30% and -50%; inactive = -30% or higher; note: value at the top dose of about 77 µM
#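 Luminescence from ADP-Glo served as readout of PI5P4Kalpha activity in a qHTS format. Reaction: enzyme, substrate, compound, ATP at 5 microM final, 60 min at RT.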
# Pol kappa inh: inhibitors of human DNA polymerase kappa. Q9UBT6. purified Pol kappa, fluorescent DNA synthesis assay, 10 min. Potency, µM (titrated, usually from 107 µM), hits mostly inhibitors. 400,000 compounds, 0.53% hits
#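 Inhibition of 10 nM Pol kappa is measured by a fluorescent read-out at 0 and 10 min following addition of 50 nM substrate (final), with a 15-min room-temperature compound preincubation.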
# Pol iota inh: blocks human DNA polymerase iota activity | Q9UNA4 | Pol iota fluorescent replication assay, 10 min | Potency, µM (highest dose often 115 µM), usual class: inhibitors | 390,000 compounds, 1% hits
# Target sequence (Q9UNA4 whole entry, looked up): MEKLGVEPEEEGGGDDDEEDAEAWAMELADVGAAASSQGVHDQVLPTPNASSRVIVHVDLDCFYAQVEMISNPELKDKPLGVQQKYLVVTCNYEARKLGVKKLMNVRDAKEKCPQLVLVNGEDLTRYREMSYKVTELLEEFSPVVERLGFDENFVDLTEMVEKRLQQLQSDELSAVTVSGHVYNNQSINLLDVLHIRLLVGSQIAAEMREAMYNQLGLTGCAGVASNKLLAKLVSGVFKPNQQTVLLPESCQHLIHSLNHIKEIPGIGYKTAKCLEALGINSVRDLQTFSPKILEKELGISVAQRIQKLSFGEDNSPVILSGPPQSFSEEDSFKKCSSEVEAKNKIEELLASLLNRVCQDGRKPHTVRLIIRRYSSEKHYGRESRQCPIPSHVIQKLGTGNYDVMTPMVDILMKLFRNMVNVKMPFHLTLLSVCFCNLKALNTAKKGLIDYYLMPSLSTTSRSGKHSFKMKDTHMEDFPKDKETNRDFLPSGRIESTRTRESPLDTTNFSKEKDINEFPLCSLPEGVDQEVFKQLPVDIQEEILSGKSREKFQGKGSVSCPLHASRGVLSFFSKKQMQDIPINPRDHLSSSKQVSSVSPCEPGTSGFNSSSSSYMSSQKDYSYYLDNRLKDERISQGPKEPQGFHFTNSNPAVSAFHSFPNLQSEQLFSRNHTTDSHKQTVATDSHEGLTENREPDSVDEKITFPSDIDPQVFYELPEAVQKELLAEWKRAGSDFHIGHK
#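 Pol iota at 10 nM preincubated 15 min with compounds at room temperature; reaction started with fluorescent substrate, 50 nM final. Fluorescence read kinetically at 0 and 10 min; buffer-only wells as negative control.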
# Pol eta inh: inhibitors of human DNA polymerase eta | 390,000 compounds, 1.2% hits | Potency, µM (series often up to 114 µM), actives largely listed as inhibitors | recombinant Pol eta, fluorescent DNA replication assay
#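 Pol eta at 10 nM preincubated with compounds 15 min at room temperature; reaction started with fluorescent substrate (50 nM final) and read kinetically at 0 and 10 min.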
# Pol beta inh: inhibitors of human DNA polymerase beta. P06746. Pol beta primer extension/strand displacement, fluorescence kinetic. Potency, µM (top dose mostly 114 µM), actives largely listed as inhibitors. 340,000 compounds, 1.3% hits. AID 485314
#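 Pol beta (10 nM) and compounds were preincubated 15 min at room temperature, then 50 nM substrate (final) started primer extension/strand displacement. Reads were taken at 0 and 10 min; concentration-response data were fitted to a four-parameter Hill equation.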
# WRN inhibitor: blocks human WRN helicase | Q14191 | WRN helicase unwinding, fluorescent forked duplex, kinetic | Potency, µM (top dose mostly 114 µM), usual class: inhibitors | 360,000 compounds, 0.46% hits; note: nearly all actives have a fitted effect of over 55% in size
#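 WRN at 20 nM final was preincubated with compound for 15 min at room temperature; reaction started with 100 nM forked duplex oligonucleotide carrying fluorophore and quencher plus 2 mM ATP (final). Unwinding followed kinetically by red fluorescence (ex 525/em 598 nm).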
# A number is an active result; 0 = inactive; ? = inconclusive; - = no result shown; [ ] = another dose, or the depositor's remark. Unless noted, calls come from the whole dose curve; as a rule, active = well fitted curve in the direction sought with a large enough effect; inconclusive = small, poorly fitted or top-dose-only effect, or another doubt; inactive = no such curve, though single readings can be large; an effect the other way counts as inactive or inconclusive.
SMILES,PI5P4K alpha inh,Pol kappa inh,Pol iota inh,Pol eta inh,Pol beta inh,WRN inhibitor
O=Cc1cc(N=Nc2ccccc2Cl)ccc1O,?,?,?,0,?,0
O=C(COc1ccc(Cl)cc1Cl)N/N=C/c1ccc(OC2OC(CO)C(O)C(O)C2O)cc1 (stereo unspecified),0,0,0,0,0,0
O=C(O)c1ccc([N+](=O)[O-])cc1-c1cc([N+](=O)[O-])ccc1C(=O)O,0,0,0,0,-,0
O=C(Nc1cccc(Cl)c1)c1cc2c(=O)n3ccccc3nc2s1,0,0,0,0,0,0
CSCCC(NC(=O)c1ccccc1Cl)C(=O)N1CCCCCCC1 (stereo unspecified),0,0,0,0,-,0
Cc1ccnc(N2C(=O)c3ccccc3C2Nc2cccc(C)c2C)c1 (stereo unspecified),0,0,0,0,0,0
Cc1cc(C)c2c(N)c(C(=O)Nc3ncc(C)s3)sc2n1,0,0,0,0,45µM,0
COc1cccc2c(=O)c3cccc(N)c3[nH]c12,0,0,0,?,25µM,?
CCOc1ccc(NC(=O)CN(C)C(=O)Cc2c(C)nc3ccccc3c2C)cc1OCC,?,0,0,?,22µM,0
O=S(=O)(NCC(c1ccc2c(c1)OCO2)N1CCN(c2ccccc2)CC1)c1ccccc1 (stereo unspecified),0,0,0,0,-,0
COc1cc(C(=O)N(Cc2ccccc2)c2cccc(C)c2)ccc1OCC(=O)N1CCOCC1,0,-,-,0,-,0
Cc1nnc(C)n1/N=C/c1cc(Br)ccc1O,0,0,0,0,0,0
Cc1ccc(/C=c2/sc3nnc(-c4ccccc4Cl)n3c2=O)o1,0,0,?,14µM,40µM,?
CCOc1cc(N2CCOCC2)c(OCC)cc1NS(=O)(=O)c1cc(NC(C)=O)ccc1OC,0,?,25µM,?,?,0[11.6 µM]
CC(=O)Oc1ccc2c(c1)c(C(C)=O)c(C)n2C,-,0,0,0,0.891µM,0
O=C(NCc1ccccn1)C1(C(F)(F)F)C/C(=C\CCO)CCCO1 (stereo unspecified),0,0,0,0,-,0
COC(=O)C(C)Oc1ccc(Cc2ncc(C(F)(F)F)cc2Cl)cc1 (stereo unspecified),0,0,0,0,0,0
O=C(NC1CCCCC1)C(c1ccc(F)cc1)N(Cc1ccc2c(c1)OCO2)C(=O)c1cnsn1 (stereo unspecified),0,0,0,0,0,0
O=C(CNC(=O)c1ccc(F)cc1)N/N=C/c1cc(Br)ccc1OC(=O)/C=C/c1ccco1,0,0,?,56µM,?,0[11.6 µM]
O=C(CSc1ncccn1)NC(=O)NCc1ccco1,0,0,79.4µM,0,?,0[11.6 µM]
CC1(C)NC(=O)N(CN2C(=O)NC(C)(C)C2=O)C1=O,-,0,0,0,79µM,0
CC(=O)C1=C(O)C(=O)N(Cc2ccccc2)C1c1ccco1 (stereo unspecified),0,0,?,45µM,?,0
Cc1ccc(C)c(NC(=O)Nc2cc3c(cc2N2CCCCC2)n(C)c(=O)n3C)c1,-,0,0,0,0,-
O=C(CSc1n[nH]c(-c2ccccc2)n1)NC(=O)NCc1ccco1,-54.7,?,44.7µM,?,35.5µM,0
CC1CCN(S(=O)(=O)c2ccc3[nH]c(=O)c(=O)[nH]c3c2)CC1,-,0,0,0,0,0
SMILES,PI5P4K alpha inh,Pol kappa inh,Pol iota inh,Pol eta inh,Pol beta inh,WRN inhibitor
Cc1c(C(=O)O)cccc1-n1c(C)cc(/C=N/Nc2ccc([N+](=O)[O-])cn2)c1C,?,79µM,50µM,?,25µM,0[11.6 µM]
Clc1nssc1=Nc1ccc(Br)cc1,-56.7,0,0,0,0,39.8µM
Cc1c(Cl)cccc1N=C1NC(=O)CS1,0,-,-,0,-,0
CC(NC(=O)COC(=O)c1cn(-c2ccccc2)nc1-c1cccs1)c1ccccc1 (stereo unspecified),-,0,?,79.4µM,0,0
CCOC(=O)C(CC)Sc1ccc2nnc(-c3ccc(F)cc3)n2n1 (stereo unspecified),-,0,0,-,-,-
CCCCNS(=O)(=O)c1ccc2nc(-c3cccnc3)cc(C(=O)NCCCOCC)c2c1,-,0,0,0,44.7µM,-
COc1ccccc1CNS(=O)(=O)c1cc(C(=O)Nc2cccc(C(F)(F)F)c2)ccc1F,-,0,0,0,0,-
CC(=O)Nc1cccc(C(=O)/C=C/c2ccc(/C=C/C(=O)c3cccc(NC(C)=O)c3)cc2)c1,-,-,-,-,0,-
O=C(Nc1n[nH]c(=S)s1)c1ccc2ccccc2c1,-55,0,0,0,0,0
COc1ccc(OCC(=O)Nc2nnc(S(=O)(=O)N3CCCCCC3)s2)cc1,0,0,?,?,0,0[11.6 µM]
Cn1nnc2c(NCc3c(F)cccc3F)ncnc21,-,0,0,0,0,-
O=c1[nH]c(Nc2ccccc2Cl)cc2ccccc12,0,0,0,0,-,0
N#CC(Cc1ccc(O)c(O)c1)C(=O)N1CCc2ccccc21 (stereo unspecified),-,-,?,7.9µM,?,-
O=C(NNc1ccccc1[N+](=O)[O-])Nc1ccc(Cl)c(Cl)c1,0,0,0,0,0,0
Cc1[nH]c2ccccc2c1/C=C/c1nc2ccccc2c(=O)[nH]1,-63,0,?,0,0,0
CCCN1CCC(=O)N(CCSc2ccc(Br)cc2)CC1,-,0,0,-,-,-
O=C(O)CN1C(=O)c2ccc(Oc3ccc4c(c3)C(=O)N(CC(=O)O)C4=O)cc2C1=O,0,0,0,31.6µM,0,0
O=C(Nc1ccc(Br)cc1F)c1cnn2c1NC(=C1CC1)C=C2C(F)F,-,32µM,?,-,-,-
CCCOc1ccc(C(C)=O)cc1CSCCC#N,0,0,0,0,0,0
Cc1ccc(-n2nc3ccc(NC(=O)c4ccco4)cc3n2)cc1,0,0,?,?,25.1µM,0
O=C(Nc1ccc(Cl)cn1)c1cc2c(s1)-c1ccccc1OC2,0,0,0,0,0,0
O=C(Nc1ccc(F)cc1F)c1cc(-c2ccco2)nc2ccccc12,?,0,0,0,0,0
O=C(O)/C(=C\c1ccco1)NC(=O)c1ccc(Br)o1,0,0,?,20µM,-,0[11.6 µM]
CN1CCN(C(=O)C(N)Cc2ccccc2)CC1 (stereo unspecified),0,0,0,0,0,0
C=C1C=C(C)n2ncc(C(=O)Nc3cccc4cnccc34)c2N1,-,?,79µM,-,-,-
Cc1ccc(CCNC(=O)c2cc3c(s2)-c2c(C)cccc2OC3)cc1,-,0,0,?,3.5µM,-
CCOc1ccc(NC(=O)NNC(=O)c2ccc(CC)s2)cc1,0,0,?,0,79µM,0[11.6 µM]
CCN(CC)CCCNc1nc2ccccc2c2nc(-c3ccncc3)nn12,0,?,?,0,35µM,0[11.6 µM]
CCC(C(=O)NCCc1ccc(S(N)(=O)=O)cc1)c1ccccc1 (stereo unspecified),0,0,0,0,-,0
